For 6 molecules, outcome and AC50 results are on record in PubChem BioAssay (EPA / NIEHS).

A short description of experiment [1]: ATG_TAL_CIS: Attagene CIS-FACTORIAL HepG2 Assay for human TAL Basal Promoter (AID 2282966; active = hit-call score of the fitted dose curve at least 0.9, where 1 is the maximum; inactive = score below 0.9;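 also: background control endpoint measuring basal TAL promoter reporter mRNA not a specific factor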). The following applies: HepG2 Attagene cis-factorial TAL promoter reporter; actives raise or lower the signal. A digest of the protocol: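 Steps: transfect HepG2 with multiple reporter transcription units; dose 24 h; isolate RNA, reverse-transcribe, PCR-amplify, label with 6-FAM, digest with HpaI; resolve by capillary electrophoresis. Bidirectional fitting against DMSO baseline.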

The nature of experiment [2]: ATG_TGFb_CIS: Attagene CIS-FACTORIAL HepG2 Assay for human Transforming Growth Factor (TGF) (AID 2282967; active = hit-call score of the fitted dose curve at least 0.9, where 1 is the maximum; inactive = score below 0.9). The note with it: HepG2 Attagene CIS TGFb reporter, mRNA transcription; actives raise or lower the signal. A digest of the protocol: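 Liver HepG2 line, cis-factorial reporter panel, 24 h dosing. Quantitation: RT-PCR products labeled with 6-FAM, cut with HpaI, resolved by capillary electrophoresis; DMSO-referenced bidirectional analysis.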

A short description of experiment [3]: ATG_VDRE_CIS: Attagene CIS-FACTORIAL HepG2 Assay for human Vitamin D Receptor Element (VDRE) (AID 2282968; active = hit-call score of the fitted dose curve at least 0.9, where 1 is the maximum; inactive = score below 0.9). The note with it: HepG2 VDRE cis-reporter transcription, actives raise or lower the signal. The essentials:
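Transiently transfected HepG2 cells carrying cis-regulated reporter transcription units were exposed for 24 h. Reporter mRNA was measured by RT-PCR with fluorescent labelling and capillary electrophoresis, and fitted in both directions against DMSO.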

Experiment [4] addresses Estrogen receptor (Homo sapiens) (UniProt P03372). Kind of experiment: ATG_ERa_TRANS: Attagene TRANS-FACTORIAL HepG2 Assay for human Estrogen Receptor alpha (ERa) (AID 2282970). The following applies: HepG2 Attagene TRANS ERa GAL4 reporter, mRNA. The essentials:
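Multiplexed cell-based reporter format in HepG2: chimeric ERa-Gal4 protein drives GAL4-UAS reporter transcription. Fluorescent reporter mRNA quantified by capillary electrophoresis 24 hours after dosing; endpoint fitted as signal gain against DMSO.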

In experiment [5] the target is X-box-binding protein 1 (Homo sapiens) (UniProt P17861). The experiment in a line: ATG_Xbp1_CIS: Attagene CIS-FACTORIAL HepG2 Assay for human X-box Binding Protein 1 (XBP1) (AID 2282972; active = hit-call score of the fitted dose curve at least 0.9, where 1 is the maximum; inactive = score below 0.9). The note with it: HepG2 XBP1 cis-element reporter, Attagene multiplex; actives raise or lower the signal. A digest of the protocol:
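HepG2, transient MRTU transfection (cis-promoter driven), 24 h compound exposure. Total RNA → oligo(dT) RT → PCR → 6-FAM labeling → HpaI cut → CE. Bidirectional fit vs DMSO.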

The nature of experiment [6]: ATG_GAL4_TRANS: Attagene TRANS-FACTORIAL HepG2 Assay for GAL4 (Internal Marker) (AID 2282976). The note with it: HepG2 Attagene TRANS GAL4 internal marker reporter. A digest of the protocol:
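Liver HepG2 line bearing multiplexed GAL4-UAS reporter constructs; 24 h chemical treatment. Transcripts were quantified as fluorescent fragments on capillary electrophoresis after RT-PCR and HpaI cut, with activity fitted upward from DMSO.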

For experiment [7], the target named is Hepatocyte nuclear factor 4-alpha (Homo sapiens) (UniProt P41235). The experiment in a line: ATG_HNF4a_TRANS: Attagene TRANS-FACTORIAL HepG2 Assay for human Hepatocyte Nuclear Factor 4 alpha (HNF4a) (AID 2282982). The note with it: HepG2 HNF4a transactivation reporter, mRNA readout. A digest of the protocol:
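HepG2 cells transiently transfected with HNF4a-Gal4 chimera and GAL4-UAS reporter units, dosed for 24 h. Reporter mRNA measured by RT-PCR, fluorescent primer extension and capillary electrophoresis; gain-of-signal fitted relative to DMSO.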

A short description of experiment [8]: ATG_M_06_TRANS: Attagene TRANS-FACTORIAL HepG2 Assay for M06 Transcription Factor (Internal Marker) (AID 2282983).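 Also: reporter transcript level by RT-PCR then capillary electrophoresis fluorescence.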 The following applies: HepG2 Attagene TRANS M06 internal marker reporter. A digest of the protocol:
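Internal-marker background readout from a multiplexed TRANS reporter system in HepG2; 24 h dosing; mRNA induction quantified by RT-PCR plus capillary electrophoresis fluorescence; DMSO as negative control and baseline.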

The nature of experiment [9]: ATG_M_32_TRANS: Attagene TRANS-FACTORIAL HepG2 Assay for M32 Transcription Factor (Internal Marker) (AID 2282984).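 Also: transcript level of a background control reporter unit measured by RT-PCR and capillary electrophoresis.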 The note with it: HepG2 Attagene TRANS M32 internal marker reporter. A digest of the protocol: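 HepG2 cells transiently transfected with GAL4-UAS reporter units, dosed for 24 hours. Reporter mRNA quantified by RT-PCR, 6-FAM labelling, HpaI digestion and capillary electrophoresis; internal-marker signal fitted upward relative to DMSO.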

Experiment [10] deals with Transcriptional activator Myb (Homo sapiens) (UniProt P10242). Kind of experiment: ATG_Myb_CIS: Attagene CIS-FACTORIAL HepG2 Assay for human Myeloblastosis (Myb) Proto-Oncogene Transcription Factor (AID 2282986; active = hit-call score of the fitted dose curve at least 0.9, where 1 is the maximum; inactive = score below 0.9). The following applies: HepG2 Attagene CIS-FACTORIAL Myb reporter transcription; actives raise or lower the signal. A digest of the protocol: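 Fluorescence signals from capillary electrophoresis of RT-PCR-amplified reporter cDNA give the read-out. Cells: HepG2 transfected with multiple cis-regulated reporter units. Exposure lasts 24 hours; DMSO defines baseline for gain or loss of signal.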
Sequence of Transcriptional activator Myb (Homo sapiens) (P10242 whole entry, looked up): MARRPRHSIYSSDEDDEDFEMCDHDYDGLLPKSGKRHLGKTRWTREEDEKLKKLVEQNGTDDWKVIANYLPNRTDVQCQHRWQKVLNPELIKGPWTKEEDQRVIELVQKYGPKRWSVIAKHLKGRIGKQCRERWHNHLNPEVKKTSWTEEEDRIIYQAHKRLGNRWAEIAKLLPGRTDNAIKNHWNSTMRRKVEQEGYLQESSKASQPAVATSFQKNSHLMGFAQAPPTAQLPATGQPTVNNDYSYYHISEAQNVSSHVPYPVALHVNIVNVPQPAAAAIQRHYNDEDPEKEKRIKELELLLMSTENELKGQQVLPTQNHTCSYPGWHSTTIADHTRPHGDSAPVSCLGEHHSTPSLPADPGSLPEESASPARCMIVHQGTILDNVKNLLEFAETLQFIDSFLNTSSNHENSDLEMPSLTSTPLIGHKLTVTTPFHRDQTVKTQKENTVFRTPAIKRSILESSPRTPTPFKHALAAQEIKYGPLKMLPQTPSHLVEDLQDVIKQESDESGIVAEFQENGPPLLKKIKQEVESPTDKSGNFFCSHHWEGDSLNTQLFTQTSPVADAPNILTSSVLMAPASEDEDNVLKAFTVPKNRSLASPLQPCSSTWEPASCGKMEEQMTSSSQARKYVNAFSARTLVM

Experiment [11] addresses Nuclear respiratory factor 1 (Homo sapiens) (UniProt Q16656). The experiment in a line: ATG_NRF1_CIS: Attagene CIS-FACTORIAL HepG2 Assay for human Nuclear Respiratory Factor 1 (NRF1) Orphan Gene (AID 2282987; active = hit-call score of the fitted dose curve at least 0.9, where 1 is the maximum; inactive = score below 0.9). The following applies: HepG2 NRF1 cis-element reporter, Attagene multiplex; actives raise or lower the signal. The essentials:
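Transcriptional reporter readout, one component of a 52-endpoint multiplexed HepG2 panel. Exposure 24 h; mRNA detected via RT-PCR and fluorescent capillary electrophoresis; fitting in both directions against DMSO.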

Experiment [12] deals with Nuclear receptor subfamily 1 group I member 3 (Homo sapiens) (UniProt Q14994). Kind of experiment: ATG_CAR_TRANS: Attagene TRANS-FACTORIAL HepG2 Assay for human Constitutive Androstane Receptor (CAR) (AID 2282969).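 Also: activators raise reporter mRNA above DMSO so AC50 marks induction.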 The following applies: HepG2 Attagene TRANS-FACTORIAL CAR reporter. The essentials:
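HepG2 cells transiently transfected with GAL4-UAS reporter units; TRANS format reads activity of exogenous chimeric NR-Gal4 protein. After 24 h dosing, reporter mRNA quantified by RT-PCR, 6-FAM labelling and capillary electrophoresis; gain of signal fitted against DMSO.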

The target in experiment [13] is Nuclear receptor subfamily 4 group A member 2 (Homo sapiens) (UniProt P43354). The experiment in a line: ATG_NURR1_TRANS: Attagene TRANS-FACTORIAL HepG2 Assay for human Nuclear Receptor Related Protein 1 (NURR1) (AID 2282985). The note with it: HepG2 Attagene TRANS reporter, mRNA readout. A digest of the protocol:
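HepG2 cells transiently transfected with NURR1-Gal4 chimera and GAL4-UAS reporter units; after 24 hr compound exposure, reporter mRNA quantified by RT-PCR and capillary electrophoresis; gain of signal fitted against DMSO.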

For experiment [14], the target named is Oxysterols receptor LXR-beta (Homo sapiens) (UniProt P55055). Kind of experiment: ATG_LXRb_TRANS: Attagene TRANS-FACTORIAL HepG2 Assay for human Liver X Receptor beta (LXRb) (AID 2282981). The note with it: HepG2 Attagene TRANS GAL4-LXRb reporter, mRNA. A digest of the protocol: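 HepG2 cells transiently transfected with GAL4-UAS reporter units for chimeric NR-Gal4 proteins, dosed for 24 h. Reporter transcripts measured by RT-PCR and capillary electrophoresis; gain-of-signal fitting relative to DMSO.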
Sequence of Oxysterols receptor LXR-beta (Homo sapiens) (P55055 whole entry, looked up, the tested form may be a part): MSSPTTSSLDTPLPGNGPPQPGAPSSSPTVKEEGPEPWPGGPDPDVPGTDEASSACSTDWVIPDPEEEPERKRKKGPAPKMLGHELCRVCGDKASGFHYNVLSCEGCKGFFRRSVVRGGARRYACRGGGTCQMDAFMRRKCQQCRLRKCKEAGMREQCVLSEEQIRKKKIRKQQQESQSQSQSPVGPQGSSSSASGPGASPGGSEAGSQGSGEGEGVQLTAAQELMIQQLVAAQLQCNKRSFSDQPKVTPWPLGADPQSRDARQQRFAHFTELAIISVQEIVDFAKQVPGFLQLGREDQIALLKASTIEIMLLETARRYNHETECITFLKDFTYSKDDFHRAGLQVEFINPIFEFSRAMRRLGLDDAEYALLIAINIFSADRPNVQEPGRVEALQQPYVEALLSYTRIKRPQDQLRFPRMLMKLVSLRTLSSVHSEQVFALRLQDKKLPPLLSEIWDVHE

The nature of experiment [15]: ATG_M_19_TRANS: Attagene TRANS-FACTORIAL HepG2 Assay for M19 Transcription Factor (Internal Marker) (AID 2282974). The note with it: HepG2 Attagene TRANS-FACTORIAL M19 internal marker reporter. The essentials: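 Measured here: internal-marker reporter transcript from HepG2 cells transfected with MRTUs, harvested at 24 h. cDNA PCR products were 6-FAM labelled by primer extension, cut with HpaI for 2 h at 37 C, and resolved by CE.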

Experiment [16] concerns the target Estrogen-related receptor gamma (Homo sapiens) (UniProt P62508). The experiment in a line: ATG_ERRg_TRANS: Attagene TRANS-FACTORIAL HepG2 Assay for human Estrogen-Related Receptor gamma (ERRg) (AID 2282977).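 Also: hits increase reporter signal over DMSO so potencies reflect activators.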 The following applies: HepG2 Attagene TRANS reporter, ERRg transactivation. The essentials:
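HepG2 cells transiently transfected with multiplexed GAL4-UAS reporter units driven by chimeric NR-Gal4 proteins; 24 h exposure. Reporter mRNA quantified by RT-PCR, fluorescent labelling, HpaI digestion and capillary electrophoresis; gain of signal vs DMSO.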

For experiment [17], the target named is Glucocorticoid receptor (Homo sapiens) (UniProt P04150). Kind of experiment: ATG_GR_TRANS: Attagene TRANS-FACTORIAL HepG2 Assay for human Glucocorticoid Receptor (GR) (AID 2282978).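 Also: activators score as hits since higher reporter transcript over DMSO is fitted.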 The note with it: HepG2 Attagene TRANS GR reporter, mRNA transcription. The essentials: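 Measurement of GAL4-UAS-driven reporter mRNA in human HepG2 liver cells 24 h post-dosing, using RT-PCR with fluorescent labelling and capillary electrophoresis; the transfected constructs report exogenous NR-GAL4 chimera activity, fitted upward against DMSO.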

The target of experiment [18] is Bile acid receptor (Homo sapiens) (UniProt Q96RI1). The experiment in a line: ATG_FXR_TRANS: Attagene TRANS-FACTORIAL HepG2 Assay for Farnesoid X Receptor (FXR) (AID 2282979).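 Also: hits raise reporter mRNA above DMSO so AC50 marks FXR activation.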 The note with it: HepG2 Attagene TRANS FXR-GAL4 reporter transcription. A digest of the protocol:
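After 24 h chemical treatment of transfected HepG2 cells, GAL4-UAS reporter transcripts driven by an exogenous FXR-GAL4 fusion were measured by RT-PCR and capillary electrophoresis. Increases over DMSO were fitted.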

For experiment [19], the target named is Oxysterols receptor LXR-alpha (Homo sapiens) (UniProt Q13133). The experiment in a line: ATG_LXRa_TRANS: Attagene TRANS-FACTORIAL HepG2 Assay for human Liver X Receptor alpha (LXRa) (AID 2282980). The following applies: HepG2 Attagene TRANS reporter, LXRa transactivation. The essentials: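 In this multiplexed TRANS system, compounds act on HepG2 cells carrying GAL4-UAS reporter units and a receptor-GAL4 fusion for 24 h. Induced reporter RNA is amplified, fluorescently labelled and sized by capillary electrophoresis, with DMSO as baseline.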

The target of experiment [20] is Steroid hormone receptor ERR1 (Homo sapiens) (UniProt P11474). Kind of experiment: ATG_ERRa_TRANS: Attagene TRANS-FACTORIAL HepG2 Assay for human Estrogen-Related Receptor alpha (ERRa) (AID 2282971). The following applies: HepG2 Attagene TRANS reporter, ERRa transactivation. The essentials:
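Signal gain relative to DMSO for an ERRa-Gal4 chimeric receptor, read as reporter mRNA by RT-PCR/capillary electrophoresis. Human HepG2 liver cells, transient multiplex reporter transfection, 24 h chemical exposure.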

Inconclusive results are not listed. Activity calls are given as the source filed them. The calls were made as follows, unless noted: active = hit-call score of the fitted dose curve at least 0.9, where 1 is the maximum; inconclusive = response in the unintended direction; inactive = score below 0.9.

Sequence of Estrogen-related receptor gamma (Homo sapiens) (P62508 whole entry, looked up, the tested form may be a part): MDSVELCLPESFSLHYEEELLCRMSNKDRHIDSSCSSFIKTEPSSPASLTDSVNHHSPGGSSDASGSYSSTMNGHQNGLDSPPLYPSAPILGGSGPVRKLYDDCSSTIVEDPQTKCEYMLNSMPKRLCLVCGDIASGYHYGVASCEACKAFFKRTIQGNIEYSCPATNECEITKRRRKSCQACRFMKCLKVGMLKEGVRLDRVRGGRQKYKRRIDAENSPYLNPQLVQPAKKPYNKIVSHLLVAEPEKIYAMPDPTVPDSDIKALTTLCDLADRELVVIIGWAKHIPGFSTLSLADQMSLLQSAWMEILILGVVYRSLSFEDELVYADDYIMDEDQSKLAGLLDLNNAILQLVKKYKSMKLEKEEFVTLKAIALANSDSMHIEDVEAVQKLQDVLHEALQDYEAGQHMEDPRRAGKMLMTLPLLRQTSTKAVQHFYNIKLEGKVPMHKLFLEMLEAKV
Sequence of Nuclear receptor subfamily 4 group A member 2 (Homo sapiens) (P43354 whole entry, looked up, the tested form may be a part): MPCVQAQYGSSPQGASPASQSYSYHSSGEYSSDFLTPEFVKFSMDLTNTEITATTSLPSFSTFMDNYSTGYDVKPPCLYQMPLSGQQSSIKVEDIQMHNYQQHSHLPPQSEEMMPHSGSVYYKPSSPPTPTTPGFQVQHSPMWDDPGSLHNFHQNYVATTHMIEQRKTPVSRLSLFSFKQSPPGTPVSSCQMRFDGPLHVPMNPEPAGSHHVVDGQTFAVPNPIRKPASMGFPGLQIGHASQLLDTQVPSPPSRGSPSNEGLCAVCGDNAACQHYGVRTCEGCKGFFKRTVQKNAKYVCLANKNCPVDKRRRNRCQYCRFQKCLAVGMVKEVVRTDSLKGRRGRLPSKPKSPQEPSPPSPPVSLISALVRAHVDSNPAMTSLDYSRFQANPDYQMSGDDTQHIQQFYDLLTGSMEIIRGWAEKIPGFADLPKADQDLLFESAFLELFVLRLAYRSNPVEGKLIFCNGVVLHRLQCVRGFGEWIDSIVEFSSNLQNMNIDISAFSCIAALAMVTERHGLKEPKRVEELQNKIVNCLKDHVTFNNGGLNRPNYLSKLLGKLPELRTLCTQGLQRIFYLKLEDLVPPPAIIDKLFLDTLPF
Sequence of Nuclear receptor subfamily 1 group I member 3 (Homo sapiens) (Q14994 whole entry, looked up, the tested form may be a part): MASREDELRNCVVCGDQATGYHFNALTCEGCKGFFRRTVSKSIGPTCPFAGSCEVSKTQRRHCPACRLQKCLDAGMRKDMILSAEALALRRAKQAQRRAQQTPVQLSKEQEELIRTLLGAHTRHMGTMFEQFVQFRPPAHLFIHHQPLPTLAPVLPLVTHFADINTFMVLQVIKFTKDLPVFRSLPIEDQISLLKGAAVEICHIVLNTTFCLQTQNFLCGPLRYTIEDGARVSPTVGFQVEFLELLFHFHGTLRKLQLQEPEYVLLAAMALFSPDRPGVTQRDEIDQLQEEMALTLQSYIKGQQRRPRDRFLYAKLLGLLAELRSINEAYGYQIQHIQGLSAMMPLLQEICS
Sequence of Nuclear respiratory factor 1 (Homo sapiens) (Q16656 whole entry, looked up): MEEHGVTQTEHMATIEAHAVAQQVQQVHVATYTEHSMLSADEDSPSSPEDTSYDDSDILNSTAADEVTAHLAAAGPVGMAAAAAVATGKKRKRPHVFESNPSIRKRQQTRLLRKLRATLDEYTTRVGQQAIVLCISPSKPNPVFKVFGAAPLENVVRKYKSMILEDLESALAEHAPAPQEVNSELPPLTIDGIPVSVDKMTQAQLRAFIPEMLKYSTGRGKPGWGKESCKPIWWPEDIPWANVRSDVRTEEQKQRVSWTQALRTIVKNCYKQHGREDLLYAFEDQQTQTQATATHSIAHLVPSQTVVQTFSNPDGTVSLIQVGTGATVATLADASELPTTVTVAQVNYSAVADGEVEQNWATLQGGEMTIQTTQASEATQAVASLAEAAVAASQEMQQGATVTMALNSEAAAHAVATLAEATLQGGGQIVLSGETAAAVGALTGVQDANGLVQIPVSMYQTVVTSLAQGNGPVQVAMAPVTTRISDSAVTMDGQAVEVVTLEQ
Sequence of X-box-binding protein 1 (Homo sapiens) (P17861 whole entry, looked up): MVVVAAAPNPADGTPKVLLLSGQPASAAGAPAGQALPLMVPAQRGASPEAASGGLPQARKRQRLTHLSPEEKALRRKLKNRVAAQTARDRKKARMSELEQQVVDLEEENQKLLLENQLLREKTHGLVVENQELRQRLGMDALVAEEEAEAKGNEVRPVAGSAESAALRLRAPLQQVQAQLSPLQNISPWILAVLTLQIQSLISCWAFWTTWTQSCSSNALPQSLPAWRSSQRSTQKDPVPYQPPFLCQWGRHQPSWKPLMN
Sequence of Estrogen receptor (Homo sapiens) (P03372 whole entry, looked up, the tested form may be a part): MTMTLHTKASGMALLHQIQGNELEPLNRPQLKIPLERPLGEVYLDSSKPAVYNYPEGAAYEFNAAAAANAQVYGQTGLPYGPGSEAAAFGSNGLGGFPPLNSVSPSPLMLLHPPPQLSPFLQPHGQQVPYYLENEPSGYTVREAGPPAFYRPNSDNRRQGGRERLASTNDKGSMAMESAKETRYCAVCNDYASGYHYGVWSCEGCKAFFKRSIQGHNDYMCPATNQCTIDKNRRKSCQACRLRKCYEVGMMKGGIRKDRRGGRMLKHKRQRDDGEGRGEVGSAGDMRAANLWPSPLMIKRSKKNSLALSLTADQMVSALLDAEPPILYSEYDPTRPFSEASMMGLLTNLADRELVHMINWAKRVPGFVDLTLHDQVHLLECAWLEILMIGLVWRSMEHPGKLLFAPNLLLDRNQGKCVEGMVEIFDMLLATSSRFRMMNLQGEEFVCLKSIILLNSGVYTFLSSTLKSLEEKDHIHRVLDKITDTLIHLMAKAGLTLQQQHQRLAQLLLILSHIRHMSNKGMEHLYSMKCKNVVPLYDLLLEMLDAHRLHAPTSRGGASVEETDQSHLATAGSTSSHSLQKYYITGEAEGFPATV
Sequence of Bile acid receptor (Homo sapiens) (Q96RI1 whole entry, looked up, the tested form may be a part): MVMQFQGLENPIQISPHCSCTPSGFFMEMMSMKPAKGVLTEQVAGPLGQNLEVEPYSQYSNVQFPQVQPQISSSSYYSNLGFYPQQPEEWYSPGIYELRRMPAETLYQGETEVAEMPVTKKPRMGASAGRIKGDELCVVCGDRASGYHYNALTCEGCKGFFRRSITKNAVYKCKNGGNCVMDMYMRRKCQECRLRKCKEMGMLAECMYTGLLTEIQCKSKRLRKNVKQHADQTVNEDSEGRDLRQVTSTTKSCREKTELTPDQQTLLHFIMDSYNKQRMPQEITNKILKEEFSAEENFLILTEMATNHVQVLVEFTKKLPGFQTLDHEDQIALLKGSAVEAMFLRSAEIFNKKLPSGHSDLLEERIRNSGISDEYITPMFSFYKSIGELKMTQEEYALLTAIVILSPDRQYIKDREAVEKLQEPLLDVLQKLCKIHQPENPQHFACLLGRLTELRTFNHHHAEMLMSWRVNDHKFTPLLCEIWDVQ
Sequence of Hepatocyte nuclear factor 4-alpha (Homo sapiens) (P41235 whole entry, looked up, the tested form may be a part): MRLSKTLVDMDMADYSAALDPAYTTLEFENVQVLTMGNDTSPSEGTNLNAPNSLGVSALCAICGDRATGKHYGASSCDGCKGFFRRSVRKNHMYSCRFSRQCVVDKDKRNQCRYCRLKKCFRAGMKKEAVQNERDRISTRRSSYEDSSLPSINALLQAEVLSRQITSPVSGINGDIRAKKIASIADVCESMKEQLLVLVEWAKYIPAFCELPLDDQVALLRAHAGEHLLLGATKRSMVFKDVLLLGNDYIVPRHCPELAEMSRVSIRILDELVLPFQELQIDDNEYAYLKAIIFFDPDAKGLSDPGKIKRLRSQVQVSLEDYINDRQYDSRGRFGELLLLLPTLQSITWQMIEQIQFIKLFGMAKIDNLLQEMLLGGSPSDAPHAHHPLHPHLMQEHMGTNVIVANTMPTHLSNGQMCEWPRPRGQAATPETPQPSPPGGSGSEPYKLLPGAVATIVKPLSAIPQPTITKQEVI

With `CC(C)NCC(O)COc1ccc(CC(N)=O)cc1` (stereo unspecified), the call in experiment [1], in experiment [2], in [3], in [4], in experiment [5] and in experiment [6] was inactive. For the same molecule, the molecule was called inactive in experiment [7], in [8], in experiment [9], in experiment [10] and in experiment [11].
Take `CC(C)OCCO`: the molecule was called inactive in experiment [1], in experiment [2], in [3], in experiment [12], in experiment [8] and in experiment [13]. For the same molecule, in [11], the outcome was inactive.
`CC(C)(CO)[C@@H](O)C(=O)NCCC(=O)O`: the outcome in [1], in experiment [2], in experiment [3], in experiment [4], in [5] and in experiment [6] was inactive. In addition, the outcome in [14], in experiment [8], in experiment [9], in experiment [13], in experiment [10] and in [11] was inactive.
`CCCCCCCC/C=C\CCCCCCCC(=O)OCC`: the result in experiment [1], in [2], in experiment [3], in experiment [12], in [15] and in [16] was inactive. Further, the molecule was called inactive in experiment [17], in experiment [13], in [10] and in [11].
Broadly, the AC50 is the midpoint of the concentration-response curve, whichever way the signal moves. Turning to `CC(C)(C)C1=CC(=O)C(C(C)(C)C)=CC1=O`, the molecule was classed as inactive in experiment [1], in experiment [2], in experiment [16], in [18], in experiment [19] and in experiment [14]. Further, the molecule was called inactive in experiment [8], in experiment [10] and in experiment [11]. Moreover, the values for the AC50 in experiment [3], in experiment [12] and in experiment [13] were 19.7 µM (active), 20.1 µM (active) and 74 µM (active), respectively.
Take `Cc1cc(S(=O)(=O)O)ccc1N=Nc1c(O)ccc2ccccc12`: the molecule was classed as inactive in experiment [1], in [3], in [20], in experiment [5], in experiment [15] and in experiment [6]. Further, the result in [16], in [18], in experiment [14], in experiment [7], in [13] and in experiment [10] was inactive. In addition, in experiment [11], the molecule was classed as inactive. In addition, the concentration at half-maximal activity (AC50) in experiment [2] was 4.96 µM (active).
